PINK1 expr mod – A Quantitative High throughput Screen to Identify Chemical Modulators of PINK1 Expression | Potency, µM (titrated, usually from 76.6 µM), for inactives: top-dose activation (PINK1 increase), hits mostly activators | PINK1 immunofluorescence, high-content cytometry, 24 h | AID 624263, 2012 | 410,000 tested, 0.2% active; active means well fitted activation curve with a large enough effect; inconclusive means small, poorly fitted or top-dose-only effect; cell line not stated here; further: potency means the concentration at half of the fitted maximal effect; % of control where 0% means no effect; nearly all actives have a fitted effect of over 65% in size
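Readout is PINK1 immunofluorescence, quantified alongside mitochondrial, cell and nuclear markers by laser-scanning microplate cytometry. Cells from a stable line were exposed to compound titrations (5 concentrations) for 24 hours, with CCCP controls.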
S2 tox – Viability Counterscreen for Primary qHTS for Inhibitors of ATXN expression; S2 cells (HEK-293 line with an ATXN2-luciferase reporter) viability, CellTiter-Fluor protease fluorescence, 24 h; Potency, µM (highest dose often 56.7 µM), actives largely listed as cytotoxic; 400,000 tested, 0.49% active; AID 651635, 2014; further: potency means the concentration at half of the fitted maximal effect; nearly all actives have a fitted effect of over 40% in size
IL1B secr inh – qHTS for Inhibitors of Inflammasome Signaling: IL-1-beta AlphaLISA Primary Screen | AID 743279, 2014 | THP-1 LPS/ATP IL-1B secretion, AlphaLISA, 16 h; active compounds read low | activity change, % at 57.5 µM | 360,000 tested, 4.7% active; in the data active means activity change below about -50%; inconclusive means mostly about -30% to -49%; further: on the % scale 0 is the no-effect control and ±100 the full control effect
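Secreted IL-1B measured by AlphaLISA bead assay after 16 h compound exposure of THP-1 cells; compounds (final up to 57.5 uM) added 1 h before LPS (250 ng/mL) and ATP (1.25 mM) stimulation; lower signal means less secretion.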
MCF10A rereplic – A quantitative high throughput screen for small molecules that induce DNA re-replication in MCF 10a normal breast cells; MCF 10A DNA re-replication, Hoechst nuclear intensity, 48 h; 350,000 tested, 2.9% active; Potency, µM (top dose mostly 46.1 µM), for inactives: top-dose activity, positive = re-replication, most hits filed as activators; further: potency means the concentration at half of the fitted maximal effect; % of control where 0% means no effect; nearly all actives have a fitted effect of over 50% in size
SW480 rereplic – A quantitative high throughput screen for small molecules that induce DNA re-replication in SW480 colon adenocarcinoma cells. SW480 DNA re-replication, Hoechst DNA content imaging, 48 h. Potency, µM (titrated, usually from 46.1 µM), for inactives: top-dose re-replication activation, hits mostly activators. 340,000 tested, 1.8% active. AID 624297, 2012; further: potency means the concentration at half of the fitted maximal effect; % of control where 0% means no effect; nearly all actives have a fitted effect of over 55% in size
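Per well, 250 cells were exposed to pinned compound for 48 hr. Nuclear DNA was visualised with Hoechst (40 min, 37 C) and total object intensity recorded by fluorescence scanning.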
ATXN2 expr inh – Primary qHTS for Inhibitors of ATXN expression. Potency, µM (top dose mostly 57 µM), inactives show at the highest dose activity change, negative = inhibition, usual class: inhibitors. HEK-293 ATXN2-luciferase reporter, luminescence, 24 h. 360,000 tested, 0.72% active; further: potency means the concentration at half of the fitted maximal effect; on the % scale 0 is the no-effect control and ±100 the full control effect; nearly all actives have a fitted effect of over 55% in size
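qHTS (up to 57 uM final) was run with 24 h compound exposure of reporter cells at 37 °C. Each well was multiplexed: SteadyGlo luminescence measured ATXN2-luciferase expression after a fluorogenic Gly-Phe-AFC viability readout (25 uM final).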
* marks the source's active call; other numbers are inactive results; i = inactive; ? = inconclusive; nt = not tested or not shown; ! = repeats disagree; [ ] = another dose, or the depositor's remark. This is a sample that favours compounds with a hit; in the whole collection about 7.1% have one here. Unless noted, the call rests on the fitted dose curve; in most records, active means well fitted curve in the direction sought with a large enough effect; inconclusive means small, poorly fitted or top-dose-only effect, or another doubt; inactive means no such curve, though single readings can be large; an effect the other way counts as inactive or inconclusive.

SMILES | PINK1 expr mod | S2 tox | IL1B secr inh | MCF10A rereplic | SW480 rereplic | ATXN2 expr inh
COc1ccccc1/C=C/c1nc(S(=O)(=O)c2ccccc2)c(N(C)C)o1 | 7.6% | i | -62.1* | 20.6µM* | ? | -3.9%
COc1cc(NC2CCCCC2O)c2nc(-c3ccc(Cl)cc3)ccc2c1 (centres undefined) | 0.1% | i | -24.4 | 13µM* | 13µM* | 27.4%
CCn1nc(C)c(CCN(C)C(=O)Nc2cc(C)cc(C)c2)c1C | -1.2% | i | nt | nt | nt | 6.1%
Cc1ccc(-c2csc(N3CCN(c4cc5c(cc4Cl)nc(-c4ccncc4)n5CCN4CCCCC4)CC3)n2)cc1 | 1.4% | i | -59.1* | -4.3% | ? | -28.0%
CCOc1ccc2[nH]c(=O)c(CN(Cc3ccccc3OC)C(=O)c3ccccc3)cc2c1 | ? | i | -10.5 | 20.6µM* | ? | -13.8%
CCCN(C(=O)Cn1ncc2c1-c1ccccc1OC2)c1cccc(C)c1 | -1.1% | i | nt | nt | nt | -18.6%
COc1cccc(C2=NS(=O)(=O)N(C)C(C(=O)Nc3cccc(O)c3)=C2)c1 | 1.8% | i | nt | nt | nt | 14.7%
O=C1OC(=O)c2cc([N+](=O)[O-])ccc21 | 1.2% | i | -53.6* | -17.0% | -21.6% | 1.2%
COc1ccc(OC)c(Nc2nc(-c3ccncc3)nc3ccccc23)c1 | 9.6% | nt | 34.1 | ? | ? | -26.7%
CN(C)CCN(Cc1ccccc1)C(c1cc2ccccc2o1)c1nnnn1C(C)(C)C (centres undefined) | -0.9% | ? | -54.3* | nt | nt | -14.2%
CCOC(=O)C1=C(C)N(c2ccc(OC)cc2)C(=O)/C1=C\c1ccc(O)c(OCC)c1 | 5.6% | i | 36.5 | ? | 0.7% | nt
CCOc1cc(CNCCCN2CCOCC2)cc(Br)c1OCc1ccccc1Cl | -0.5% | ? | -101.3* | ? | ? | -22.4%[11.3 µM]
Cc1cc(C)c2c(N)c(C(=O)c3ccc(Cl)cc3)sc2n1 | 4.9% | i | -27.5 | -32.7% | 14.6% | 7.9%
CSc1nc(N)nc(SCCS(=O)(=O)c2ccc(Cl)cc2)c1C#N | ? | ? | ? | 13µM* | ? | ?
C=CCn1c(SCc2nc3ccccc3c(=O)[nH]2)nc2ccccc2c1=O | 3.9% | i | 13.8 | ? | 15.9% | -1.7%
COc1cccc(C(=O)Nc2ccc(-c3nc4ccccc4s3)cc2Cl)c1 | 6.9% | i | nt | nt | nt | 1.5%
Cc1ccc(-c2oc3ccccc3c(=O)c2O)cc1 | 1.0% | ? | 76.9 | 25.9µM* | 8.3% | ?
Cc1ccc2c(Sc3ccc(Cl)cc3)c(C(=O)N3CCC(C)CC3)[nH]c2c1 | 9.5% | ? | nt | nt | nt | -35.6%
NS(=O)(=O)c1ccc(N2N=C(c3ccccc3)CC2c2ccc(Br)cc2)cc1 (centres undefined) | -0.1% | ? | -24.8 | nt | nt | ?
C=CCn1c(SCc2c(C)noc2C)nc2sc3c(c2c1=O)CCCC3 | ? | i | -20.6 | 9.2µM* | ? | -30.9%
CCCN(CCC)C(=O)c1c[nH]c2ccc(S(=O)(=O)N(C)c3ccc(Cl)cc3)cc2c1=O | 1.8% | nt | nt | nt | nt | nt
COCCNC(=O)C(=O)Nc1ccc2c(c1)N(S(=O)(=O)c1cccs1)CCC2 | 12.3% | ? | 22.5 | ? | 2.59µM* | -18.4%
COc1ccc2c(C)c(CCC(=O)NCc3cccc(Cl)c3)c(=O)oc2c1 | 1.8% | i | nt | nt | nt | -7.4%
O=C(NCC1CCCO1)c1cc2cc(Cl)ccc2[nH]1 (centres undefined) | 1.4% | i | -72.8* | 2.4% | -1.2%[9.22 µM] | 9.4%
Cc1cc(C(=O)NCc2nc(-c3ccccc3NC(=O)C3CCCO3)oc2C)nc(C)n1 (centres undefined) | 0.0% | ? | nt | nt | nt | nt
SMILES | PINK1 expr mod | S2 tox | IL1B secr inh | MCF10A rereplic | SW480 rereplic | ATXN2 expr inh
CCC(C)(C)c1ccc(OCCCC[n+]2ccccc2)c(C(C)(C)CC)c1 | -1.2% | i | -14.2 | ? | ? | ?
CCCCNC(=O)O[C@@H]1C[C@H]2CCCC(=O)N3CC[C@@H](C1)[C@@H]23 | 2.5% | i | 10.5 | -5.6% | -6.4% | 12.2%
COc1ccc(NC(=O)c2c(NCc3ccc(OC)c(OC)c3OC)sc3c2CCC3)c(OC)c1 | 2.1% | ? | nt | nt | nt | -1.5%
S=c1[nH]nc(-c2cccc(Cl)c2)n1/N=C/c1ccc(-c2ccccc2Br)o1 | 6.8% | ? | 25.1 | 11.9% | -4.5% | nt
COc1ccc(C(=O)Nc2ccccc2)cc1NC(=O)c1ccc([N+](=O)[O-])cc1 | 0.2% | i | -62.8* | 2.0% | 1.5% | -0.9%
CCCCn1c(N)c(N(CC)C(=O)c2cnc(C)cn2)c(=O)[nH]c1=O | -0.5% | i | -12.6 | 5.3% | 3.0% | -3.3%
O=C(c1ccco1)N(CCCN1CCOCC1)c1nc(-c2ccc(F)cc2)cs1 | nt | i | -87.6* | 2.9% | ? | -11.1%
COc1ccc(/C=N/NC(=O)CCn2cnc(-c3ccccc3)c2-c2ccccc2)cc1 | -2.7% | i | 0.0 | 1.64µM* | 3.26µM* | -17.6%
Cc1ccc(-n2cc(CN(C)Cc3ncc[nH]3)c(-c3cccc(C)c3)n2)cc1 | ? | ? | -81.4* | ? | -6.1% | ?
Clc1ccc(Cl)c(OCCCCN2CCNCC2)c1 | 0.4% | i | -74.5* | 9.0% | 4.4% | -22.8%
CCOc1ccc(/C=C/[N+](=O)[O-])c2ccccc12 | -4.7%[38.3 µM] | ? | -101.2* | 2.31µM* | 6.51µM* | 25.1µM*
CN(C)c1ccc(-c2nc3ccccc3n2C)cc1 | -5.1%[38.3 µM] | i | -66.3* | -15.5% | ? | ?
CC1=C(C(=O)OC2CCCC2)C(c2ccccc2Cl)CC(=O)N1 (centres undefined) | 3.1% | nt | nt | nt | nt | nt
COc1ccc(NC(=O)CSc2c3c(nc4cc(Cl)ccc24)CCCC3)cc1OC | -2.3% | nt | -103.2* | ? | ? | ?
COc1ccc(C(CCNCc2ccc(N(C)C)cc2)c2ccccc2)cc1 (centres undefined) | -3.7% | 22.4µM* | -101.1* | ? | 18.4µM* | ?
C[C@@H]1CN([C@H](C)CO)C(=O)Cc2cc(NC(=O)Cn3cnnn3)ccc2O[C@@H]1CN(C)Cc1ccc(Cl)c(Cl)c1 | -0.1% | ? | -59.2* | -23.0% | 10.5%[9.22 µM] | -34.3%
C/C(=N\NC(=O)c1cc(O)ccc1O)c1cccc(NC(=O)c2ccc(Cl)cc2)c1 | ? | i | -86.2* | 15.8% | 12.7% | -37.3%
Cc1ccc2c(c1)[C@H]1[C@H](CO2)[C@H](c2ccccc2)[C@]2(C)C(=O)Nc3cc(F)ccc3C(=O)N12 | 1.5% | ? | ? | 5.8µM* | ? | -34.6%
Cc1noc(NS(=O)(=O)c2ccc(N/C=C/C(=O)c3ccc(F)cc3)cc2)c1C | -0.8% | i | 21.7 | -3.0% | 2.2% | nt
Cn1cnc(S(=O)(=O)N2CCCCC2c2cc(C(=O)Nc3ccc(F)c(Cl)c3)no2)c1 (centres undefined) | 1.0% | i | -6.6 | nt | nt | 19.6%
